# Test results reported in PubChem BioAssay (EPA / NIEHS).
# Calls of active or inactive are those of the source. How the source made its calls: active means hit-call score of the fitted dose curve at least 0.9, where 1 is the maximum; inactive means score below 0.9.
# Experiment: ATG_Ets_CIS: Attagene CIS-FACTORIAL HepG2 Assay for human Erythroblast Transformation Specific (ETS) (AID 2282941)
# Conditions: HepG2 ETS cis-reporter transcription, actives raise or lower the signal
# Method: ATG_CIS is a cell-based, multiplexed-readout assay that uses HepG2, a human liver cell line, with measurements taken at 24 hours after chemical dosing in a 24-well plate.ATG_Ets_CIS is one of 52 assay component(s) measured or calculated from the ATG_CIS assay. It is designed to make measurements of mRNA induction, a form of inducible reporter, as detected with fluorescence intensity signals by Reverse transcription polymerase chain reaction (RT-PCR) and Capillary electrophoresis technology.Data from the assay component ATG_Ets_CIS was analyzed into 1 assay endpoint. This assay endpoint, ATG_Ets_CIS, was analyzed with bidirectional fitting relative to DMSO as the negative control and baseline of activity. Using a type of inducible reporter, measures of mRNA for gain or loss-of-signal activity can be used to understand the reporter gene at the transcription factor-level as they relate to the gene ETS1. Furthermore, this assay endpoint can be referred to as a primary readout, because this assay has produced multiple assay endpoints where this one serves a reporter gene function. To generalize the intended target to other relatable targets, this assay endpoint is annotated to the dna binding intended target family, where the subfamily is winged helix-turn-helix.
# Human liver HepG2 cells are transiently transfected with multiple reporter transcription units (MRTUs) in 6-well plates using FuGene 6 reagent (Roche; 3 ml FuGene/1 mg DNA). The MRTU constructs are regulated by a cis-regulating element (promoter). […] A major difference between the CIS and TRANS system is that in CIS activities of endogenous TFs are measured, whereas the TRANS assay evaluates changes in activities of exogenous, chimeric NR-Gal4 proteins. […] At the end of 24 hour incubation, total RNA was isolated using TriZol reagent (Invitrogen). The isolated RNA is then reverse-transcribed using oligo(dT) primer and Mo-MLV reverse transcriptase (Invitrogen) with DNAse I (Ambion) treatment for 30 min. The one-tenth of the produced cDNA was amplified by PCR using Taq DNA polymerase (Invitrogen) and two reporter sequence-specific primers. The PCR products were fluorescently labeled by primer extension with 6-arboxyfluorescein (6-FAM) 5'-labeled reporter sequence-specific primer (2 min at 95 C, 20 s at 68 C and 10 min at 72 C) and these products were digested with 5U of HpaI (New England Biolabs) for 2h at 37 C. The fragments were purified using Qiaquick PCR columns (Qiagen), analyzed on an ABI 3130xL genetic analyzer (Applied Biosystems) with peak positions identified by using a set of X-rhodamine (ROX)-labeled MapMarker1000 molecular weight standards (BioVentures). The raw capillary electrophoresis data was processed using Attagraph software (Attagene).
Structure (SMILES),outcome,AC50
CCCCCCC1(C)CCC(=O)O1 (stereo not given),inactive,–
CCCc1ccc(OC)cc1,inactive,–
C[Si](C)(CCCN)O[Si](C)(C)CCCN,inactive,–
CCC(C)OC(=O)c1ccc(O)cc1 (stereo not given),inactive,–
C=C(C)[C@H]1CC=C(C)CC1,inactive,–
C=CCCCCCCCCC(=O)OCCCC,inactive,–
FC(F)=C(F)OC(F)(F)C(F)(F)C(F)(F)F,inactive,–
O=Nc1ccc(O)cc1,inactive,–
CCCCCC/C=C/C=O,inactive,–
OCCCS,inactive,–
CCO[Si](C)(OCC)OCC,inactive,–
S=C(NC1CCCCC1)NC1CCCCC1,inactive,–
O=C1CCCCCCCCCCC(=O)OCCO1,inactive,–
CC(C)(c1cc(Br)c(OCCO)c(Br)c1)c1cc(Br)c(OCCO)c(Br)c1,–,43.7 µM (active)
c1cc(N(CC2CO2)CC2CO2)ccc1OCC1CO1 (stereo not given),inactive,–
CC(=O)[C@H]1[C@H](C#N)C[C@H]2[C@@H]3CC=C4C[C@@H](O)CC[C@]4(C)[C@H]3CC[C@@]21C,inactive,–
O=C(O)C(c1ccc(Cl)cc1)c1ccc(Cl)cc1,inactive,–
CCC(CC)C(=O)O,inactive,–
O=C(Nc1cccc(C(F)(F)F)c1)c1cc(Br)cc(Br)c1O,inactive,–
O=S(=O)(O)c1ccccc1C=Cc1ccc(-c2ccc(C=Cc3ccccc3S(=O)(=O)O)cc2)cc1,inactive,–

Structure (SMILES),outcome,AC50
CC(=O)OCCC1CCCCC1,inactive,–
C(=CC=Nc1ccccc1)C=CNc1ccccc1,inactive,–
CCCCCCCCCCc1ccccc1,inactive,–
C=C(C)c1cccc(C(C)(C)N=C=O)c1,inactive,–
C=COCCCC,inactive,–
Cc1ccc(N/N=c2\c(=O)cc/c(=N/Nc3ccc(S(=O)(=O)O)cc3)c2=O)c(C)c1,inactive,–
Cc1cc(C)c(C)c(O)c1,inactive,–
COC(=O)c1ccc2cc(C(=O)OC)ccc2c1,inactive,–
CC(=O)[C@@]1(O)CC[C@H]2[C@@H]3C[C@H](C)C4=CC(=O)C=C[C@]4(C)[C@@]3(F)[C@@H](O)C[C@@]21C,inactive,–
CC=CC(F)(F)C(F)(F)C(F)(F)F,inactive,–
CCO[Si](CCCN=C=O)(OCC)OCC,inactive,–
CN(C)c1ccc(N=Nc2ccccc2C(=O)O)cc1,inactive,–
COc1ccc(-c2coc3cc(O)ccc3c2=O)cc1,inactive,–
CCCCCCCCCCCCCCCC[N+](C)(C)CC,inactive,–
c1ccc(CNCc2ccccc2)cc1,inactive,–
O=c1n(CCO)c(=O)n(CCO)c(=O)n1CCO,inactive,–
CC(CC=O)CCCC(C)(C)O (stereo not given),inactive,–
OC1OCCOC1O (stereo not given),inactive,–
CCCCCCCCC(=O)OCC,inactive,–
C=CC(=O)NC(C)(C)CS(=O)(=O)O,inactive,–
